Hits are enriched below; roughly 5.9% of the tested compounds scored in any of these assays.
VP16 counter: inhibits Gal4-VP16 luciferase reporter, ROR gamma counter-screen | Drosophila S2 Gal4-VP16 UAS-luciferase, luminescence, 20 h | Potency, µM (highest dose often 53.6 µM), most hits filed as inhibitors | AID 2546 | 3.5% of 310,000 active;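 further: Gal4-VP16 expression switched on by copper sulfate through the metallothionein promoter; nearly all actives have a fitted effect of over 50% in size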
FBPA coupling cs: inhibits coupling enzyme system, counter-screen for aldolase hits | coupling enzyme system counterscreen, AmpLite Red fluorescence | activity change, negative = inhibition, % at 58.2 µM, hits read low | 0.67% of 290,000 active; in the data active means activity change below about -30%
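Compounds tested against the coupling enzymes alone at 57.5 uM final; readout was AmpLite Red fluorescence (525/598 nm) after 20 min at RT.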
TrxR1 inh: rat TrxR1 inhibition; O89049; recombinant rTrxR1, NADPH fluorescence consumption, selenite substrate; Potency, µM (titrated, usually from 114 µM), usual class: inhibitors; 1% of 390,000 active; AID 588453; further: nearly all actives have a fitted effect of over 65% in size
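Rat TrxR1 (90 nM in the dispensed reagent) was pre-reduced with 400 uM NADPH for 5 min at room temperature, then incubated with compound for 15 min. After 400 uM selenite was added, NADPH fluorescence (Ex 340/Em 450 nm) was followed for 8 min.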
GALK inhibitor: blocks human galactokinase activity; 0.007% of 270,000 active; P51570; Purified GALK, Kinase-Glo residual ATP luminescence; Potency, µM (titrated, usually from 57.5 µM), hits mostly inhibitors
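Quantitative HTS: GALK 5 nM, ATP 35 uM, galactose 100 uM, 1 h room temperature, then luciferase-based ATP detection.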
RORgamma inh: blocks mouse ROR gamma transcriptional activity. P51450. Drosophila S2 Gal4-RORgamma UAS-luciferase reporter, 20 h. Potency, µM (titrated, usually from 53.6 µM), hits mostly inhibitors. 5.4% of 310,000 active. AID 2551; further: nearly all actives have a fitted effect of over 60% in size
Target sequence (P51450 whole entry, looked up, the tested form may be a part): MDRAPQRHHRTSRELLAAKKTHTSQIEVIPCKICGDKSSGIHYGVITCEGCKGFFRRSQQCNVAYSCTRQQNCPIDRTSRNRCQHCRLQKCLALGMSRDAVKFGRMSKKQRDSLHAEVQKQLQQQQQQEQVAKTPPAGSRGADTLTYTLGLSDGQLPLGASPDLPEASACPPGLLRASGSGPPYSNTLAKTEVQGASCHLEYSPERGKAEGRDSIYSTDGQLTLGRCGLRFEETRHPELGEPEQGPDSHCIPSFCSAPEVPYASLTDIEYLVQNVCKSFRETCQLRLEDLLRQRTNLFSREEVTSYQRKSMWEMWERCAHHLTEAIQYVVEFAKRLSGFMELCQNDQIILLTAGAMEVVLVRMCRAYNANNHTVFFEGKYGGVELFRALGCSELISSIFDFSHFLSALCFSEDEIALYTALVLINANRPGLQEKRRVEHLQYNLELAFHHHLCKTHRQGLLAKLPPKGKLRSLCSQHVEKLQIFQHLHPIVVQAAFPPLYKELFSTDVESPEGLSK
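A Gal4/UAS one-hybrid system in insect cells: metallothionein-promoter Gal4–ROR gamma fusion plus Photinus luciferase reporter. Copper sulfate 700 uM final, 20 hr ambient incubation, luminescent detection after 10 min with reagent.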
TrxR1 substrate: substrates of rat thioredoxin reductase 1. purified TrxR1 substrate turnover, NADPH consumption readout. O89049. 0.01% of 390,000 active. Potency, µM (top dose mostly 114 µM); further: nearly all actives have a fitted effect of over 50% in size
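Rat TrxR1, dispensed at 90 nM, was prereduced with 400 uM NADPH (final) for 5 min at ~22 deg C, then incubated with compound 15 min before 400 uM selenite. A first-read NADPH fluorescence drop versus no-compound background flagged substrates.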
Hits are given with their value; [ ] = another dose, or the depositor's remark. Unless noted, the call rests on the fitted dose curve; in most records, active means well fitted curve in the direction sought with a large enough effect; inconclusive means small, poorly fitted or top-dose-only effect, or another doubt; inactive means no such curve, though single readings can be large; an effect the other way counts as inactive or inconclusive.

What do the screens show for `COc1ccc(N2CCN(C(=O)c3oc4ccccc4c3C)CC2)cc1`?
VP16 counter: inactive; FBPA coupling cs: inactive; TrxR1 inh: inactive; GALK inhibitor: inactive; RORgamma inh: inactive; TrxR1 substrate: inactive

Results for C=CCc1cccc(/C=N/NC(=O)C[n+]2ccccc2)c1O ?
VP16 counter: inactive; FBPA coupling cs: inactive; TrxR1 inh: inactive; RORgamma inh: inconclusive; TrxR1 substrate: inactive

What do the screens show for `Cc1cc(C(=O)NC2CCCc3c2cnn3-c2ccc(C)c(C)c2)n(C)n1` (stereo unspecified)?
VP16 counter: 0.0079µM; TrxR1 inh: inactive; GALK inhibitor: inactive; RORgamma inh: inconclusive; TrxR1 substrate: inactive

Results for O=C(N=Nc1c(O)[nH]c2ccccc12)Nc1ccccc1 ?
TrxR1 inh: inactive; TrxR1 substrate: inactive

Results for Cc1cc(/C=C2\SC(=S)N(C)C2=O)c(C)n1-c1ccccc1O ?
TrxR1 inh: inactive; TrxR1 substrate: inactive

What do the screens show for `Cc1cccc2c1-c1sc(C(=O)N3CCCCC3)cc1CO2`?
VP16 counter: inconclusive; FBPA coupling cs: inactive; TrxR1 inh: inactive; RORgamma inh: 10µM; TrxR1 substrate: inactive

What do the screens show for `OC(CN1CCN(c2cccc(C(F)(F)F)c2)CC1)c1c[nH]c2ccccc12` (stereo unspecified)?
VP16 counter: inconclusive; FBPA coupling cs: inactive; TrxR1 inh: inactive; GALK inhibitor: inactive; RORgamma inh: inactive; TrxR1 substrate: inactive

Results for O=C(CN1CC(=O)Nc2ccccc21)NCCc1ccc(Cl)cc1Cl ?
VP16 counter: inactive; FBPA coupling cs: inactive; TrxR1 inh: inactive; GALK inhibitor: inactive; RORgamma inh: inactive; TrxR1 substrate: inactive

How did Cc1c(Cl)cccc1NC(=S)NN1CCOCC1 do in these assays?
VP16 counter: inconclusive; FBPA coupling cs: inactive; TrxR1 inh: inactive; GALK inhibitor: inactive; RORgamma inh: 10µM; TrxR1 substrate: inactive

How did COc1ccc(/C=C2/SC(=S)NC2=O)cc1OCc1ccccc1 do in these assays?
VP16 counter: 18µM; FBPA coupling cs: inactive; TrxR1 inh: inactive; GALK inhibitor: inactive; RORgamma inh: inconclusive; TrxR1 substrate: inactive

What do the screens show for `CCOC(=O)c1ccc(NC(=S)N(CCCN2CCCCC2)Cc2ccco2)cc1`?
VP16 counter: inactive; FBPA coupling cs: inactive; TrxR1 inh: inactive; GALK inhibitor: inactive; RORgamma inh: inactive; TrxR1 substrate: inactive

How did O=C(O)c1cccnc1C(=O)O do in these assays?
VP16 counter: inactive; FBPA coupling cs: -63; TrxR1 inh: inactive; RORgamma inh: inactive; TrxR1 substrate: inactive

Results for CCOC(=O)CNC(=O)Nc1nnc(-c2ccc(OCC)cc2)o1 ?
VP16 counter: 5.62µM; FBPA coupling cs: inactive; TrxR1 inh: inactive; GALK inhibitor: inactive; RORgamma inh: 3.16µM; TrxR1 substrate: inactive

What do the screens show for `Cn1c(=O)c2c(nc3n2CC(COc2ccc(Cl)cc2)O3)n(C)c1=O` (stereo unspecified)?
VP16 counter: inactive; FBPA coupling cs: inactive; TrxR1 inh: inactive; GALK inhibitor: inactive; RORgamma inh: inactive; TrxR1 substrate: inactive

Results for CCc1ccc(/C=C2\CN(CC)Cc3c2nc2ccccc2c3C(=O)O)cc1 ?
VP16 counter: inactive; FBPA coupling cs: -33.5; TrxR1 inh: inactive; GALK inhibitor: inactive; RORgamma inh: inactive; TrxR1 substrate: inactive

Results for S=C(N/N=C/c1ccco1)NC1CC2CCC1C2 (stereo unspecified) ?
VP16 counter: 2.2µM; FBPA coupling cs: inactive; TrxR1 inh: inactive; GALK inhibitor: inactive; RORgamma inh: 0.56µM; TrxR1 substrate: inactive

What do the screens show for `COc1ccc2c(c1)CCc1c(C(=O)N(C)c3ccccc3)noc1-2`?
VP16 counter: inactive[10 µM]; FBPA coupling cs: inactive; TrxR1 inh: 79.4µM; GALK inhibitor: inactive; RORgamma inh: inactive; TrxR1 substrate: inactive

Results for O=C(NC(=S)NC1CCCC1)c1ccccc1Br ?
VP16 counter: inconclusive; FBPA coupling cs: inactive; TrxR1 inh: inconclusive; RORgamma inh: 4.5µM; TrxR1 substrate: inactive

Results for O=C(NC(=S)NC1C2CC3CC(C2)CC1C3)c1ccccc1 (stereo unspecified) ?
VP16 counter: 1.8µM; TrxR1 inh: 50µM; GALK inhibitor: inactive; RORgamma inh: 1.6µM; TrxR1 substrate: inactive

Results for C=CCOC(=O)C1=C(C)NC(SCC(=O)Nc2nccs2)=C(C#N)C1c1ccc(Cl)cc1 (stereo unspecified) ?
VP16 counter: inconclusive; FBPA coupling cs: inactive; TrxR1 inh: inactive; GALK inhibitor: inactive; RORgamma inh: 11.2µM; TrxR1 substrate: inactive

What do the screens show for `CC(=O)NC(C)C12CC3CC(CC(CC(=O)O)(C3)C1)C2` (stereo unspecified)?
VP16 counter: inactive; FBPA coupling cs: inactive; TrxR1 inh: inactive; GALK inhibitor: inactive; RORgamma inh: inactive; TrxR1 substrate: inactive

Results for CCN(CC)S(=O)(=O)c1ccc(C(=O)Nc2nnc(-c3ccco3)o2)cc1 ?
VP16 counter: 1.3µM; FBPA coupling cs: inactive; TrxR1 inh: inactive; GALK inhibitor: inactive; RORgamma inh: 0.56µM; TrxR1 substrate: inactive

What do the screens show for `COc1ccc(S(=O)(=O)n2nc(OC(=O)c3ccncc3)cc2N)cc1`?
VP16 counter: inactive; FBPA coupling cs: inactive; TrxR1 inh: 28µM; GALK inhibitor: inactive; RORgamma inh: inactive; TrxR1 substrate: inactive

Results for N#C/C(=C/c1ccco1)C(N)=S ?
VP16 counter: inactive; FBPA coupling cs: inactive; TrxR1 inh: inactive; GALK inhibitor: inactive; RORgamma inh: inactive; TrxR1 substrate: inactive

How did O=C(Nc1ncc(Cc2ccc(Cl)cc2Cl)s1)c1ccc([N+](=O)[O-])cc1 do in these assays?
VP16 counter: 3.55µM; FBPA coupling cs: inactive; TrxR1 inh: inactive; GALK inhibitor: inactive; RORgamma inh: 2.24µM; TrxR1 substrate: inactive

What do the screens show for `COc1cc(OC)c(NS(=O)(=O)c2cc3c(cc2C)NC(=O)CO3)cc1Cl`?
TrxR1 inh: inactive; TrxR1 substrate: inactive

Results for S=C(NCCCc1ccccc1)NCc1ccccc1 ?
VP16 counter: 11µM; TrxR1 inh: inactive; GALK inhibitor: inactive; RORgamma inh: 6.3µM; TrxR1 substrate: inactive

Results for CCCc1ccc(Oc2cn[nH]c2-c2ccc(O)cc2O)cc1 ?
VP16 counter: inactive; FBPA coupling cs: inactive; TrxR1 inh: inactive; GALK inhibitor: inactive; RORgamma inh: 16µM; TrxR1 substrate: inactive

What do the screens show for `COc1ccc2[nH]c(C)c(C(=O)CN(C)CC(OC)OC)c2c1`?
TrxR1 inh: inconclusive; TrxR1 substrate: inactive

Source: PubChem
